Assay results from PubChem BioAssay (NCATS).
“And” between values parts separate entries of the source, which are not always exact repeats. Equal entries are not always repeated. Results filed as inconclusive are left out. Where a call stands in place of a potency, no number is given. The source made the active and inactive calls. Calls follow the shape of the dose curve; as a rule, active = well fitted cell-killing curve with a large enough effect; inconclusive = small, poorly fitted or top-dose-only effect, or effect the other way; inactive = no such curve, though single readings can be large or run the other way.

Assay: Cell Viability - LYMP2-004 (AID 966); also: nearly all actives have a fitted effect of over 65% in size
Conditions: LYMP2-004 lymphoblastoid cell viability, qHTS; series mostly up to 92.2 µM
From the text: NIH Chemical Genomics Center [NCGC]
NIH Molecular Libraries Screening Centers Network [MLSCN]
National Institutes of Environmental Health Sciences [NIEHS]
National Toxicology Program [NTP]
We have developed a 1536-well cell-based assay for quantitative high throughput screening (qHTS) against a number of cell lines to determine in vitro cytotoxicity of small molecules. This particular assay uses a human lymphoblastoid cell line (LYMP2-004) purchased from Coriell Institute for Medical Research.
NCGC Assay Protocol Summary:
The CellTiter-Glo luminescent cell viability assay (Promega) is a homogeneous method to measure the number of viable cells in culture. The end point readout of this assay is based on quantitation of intracellular ATP, an indicator of metabolic activity, using the luciferase reaction. Luciferase catalyzes the oxidation of beetle Luciferin to oxyluciferin and light in the presence of ATP. The luminescent signal is proportional to amount of ATP present.
Using the CellTiter-Glo luminescent cell viability assay, the amount of cellular ATP was measured in the lymphoblastoid cell line with complete culture medium following compound treatment for 24 hours. The assay was performed in opaque white Kalypsys 1536-well plates. In the screen, tetraoctylammonium bromide was used as positive control. Library compounds were measured for their ability to cause acute toxicity in the cell line, as reflected by a decrease in intracellular ATP levels, in a concentration-dependent manner. […] AC50 values were determined from concentration-response data modeled with the standard Hill equation.
qHTS protocol for CellTiter Glo lymphoblastoid cellular assay
[Step] [Parameter] [Value] [Description]
1. Reagent; 5 uL; 2500 lymphoblastoid cells/well
2. Time; 5 hr; 37 C incubation
4. Controls; 23 nL; Tetraoctylammonium bromide 6.4pM to 92 uM
5. Time; 24 hr; 37 C incubation
6. Reagent; 5 uL; CellTiter Glo reagent
7. Time; 30 min; Room Temperature
8. Detection; Luminescence; Viewlux plate reader
Keywords: cell viability, cytotoxicity, lymphoblastoid cell line, luminescence, NTPHTS, NTPHTS_NCGC, NIEHS, DSSTox, MLSMR, MLSCN, NIH Roadmap, qHTS, NCGC
Potency is read from the fitted curve at half-maximal effect.

Row | Compound | Potency
1 | Cc1ccc([N+](=O)[O-])c(C)c1 | inactive
2 | COC(=O)c1ccc(C=O)cc1 | inactive
3 | COC(=O)c1ccc(C)cc1 | inactive
4 | CCCCOCCO | inactive
5 | c1ccc2c(c1)c1cccc3ccc4cccc2c4c31 | inactive
6 | C=CCOC(=O)c1ccccc1C(=O)OCC=C | inactive
7 | C1OCOCO1 | inactive
8 | C=CC(=C)CCC=C(C)C | inactive
9 | Cc1ccccc1C | inactive
10 | C[C@H](CCC(=O)O)[C@H]1CC[C@H]2[C@@H]3CC[C@@H]4C[C@H](O)CC[C@]4(C)[C@H]3CC[C@]12C | inactive
11 | C=CCc1ccc(OC)c(OC)c1 | inactive
12 | c1ccc2c(c1)[nH]c1ccccc12 | inactive
13 | ClCCCl | inactive
14 | OCCNCCO | inactive
15 | O=NO | inactive
16 | CC12CCC(CC1=O)C2(C)C (stereo not given) | inactive
17 | O=C1c2ccccc2C(=O)C1c1ccc2ccccc2n1 | inactive
18 | COc1ccc(/C=C/c2cc(OC)cc(=O)o2)cc1 | inactive
19 | COCC(=O)O | inactive
20 | Cc1ccc([N+](=O)[O-])cc1N | inactive

Row | Compound | Potency
21 | CCCCCCCCCCCC(=O)O | inactive
22 | C/C=C\c1ccc(OC)cc1 | inactive
23 | O=C1CCc2ccccc2O1 | inactive
24 | O=C(O)c1ccc(O)cc1O | inactive
25 | NC1=NC(S)C2N=CN=C2N1 (stereo not given) | 7.94 µM (active)
26 | CCO | inactive
27 | C=Cc1ccccc1Cl | inactive
28 | Nc1ccc(S(=O)(=O)O)cc1 | inactive
29 | CC1=CC(C)(C)Nc2ccccc21 | inactive
30 | COc1c2ccoc2cc2oc(=O)ccc12 | inactive
31 | CC1(C)CC(N=C=O)CC(C)(CN=C=O)C1 (stereo not given) | inactive
32 | Cc1ccc(N)c([N+](=O)[O-])c1 | inactive
33 | CCC(C)c1ccccc1O (stereo not given) | inactive
34 | O[C@@H]([C@H](O)[C@@H](O)CBr)[C@@H](O)CBr | inactive
35 | Clc1cc(Cl)c(Cl)c(Cl)c1Cl | inactive
36 | CCCCCCCCO | inactive
37 | O=C(O)c1ccccc1C(c1ccc(O)cc1)c1ccc(O)cc1 | inactive
38 | C=CC(=O)OCCOCCOCCOCCOC(=O)C=C | 7.94 µM (active) and 12.6 µM (active)
39 | CC(=O)OC/C=C(\C)CCC=C(C)C | inactive
40 | O=S(=O)(O)c1ccccc1 | inactive
